Data from PubChem BioAssay (NCATS).
Inconclusive results are not listed. Entries that show only a call come without a potency. Unmarked numbers belong to inactive results. Calls of active or inactive are those of the source. Calls follow the shape of the dose curve; as a rule, active = well fitted curve in the direction sought with a large enough effect; inconclusive = small, poorly fitted or top-dose-only effect, or another doubt; inactive = no such curve, though single readings can be large; an effect the other way counts as inactive or inconclusive.

What was measured:
[1] = Viability qHTS for spleen associated tyrosine kinase inhibitor (SYKi) naive MV4-11 cells (AID 1963823); also: nearly all actives have a fitted effect of over 40% in size
Method in brief: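 SYK inhibitor-naive MV4-11 cells, 500 per well, exposed to compounds for 72 hr at 37 C, 5% CO2. Viability read as CellTiter-Glo luminescence after 10 min at room temperature.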

[2] = target: Cytochrome P450 3A7 (Homo sapiens) (UniProt P24462); assay: Cytochrome P450 family 3 subfamily A member 7 (CYP3A7) small molecule antagonists: luciferase biochemical qHTS assay (AID 1963596); also: nearly all actives have a fitted effect of over 40% in size
Method in brief: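 Luminescence read-out (relative luminescence units) after 20 min with detection reagent, which stops the reaction. Enzyme, proluciferin substrate and compound preincubated 10 min, RT; NADPH regeneration system then started 1 h reaction. Ketoconazole as positive control.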

[3] = Cellular viability qHTS for adrenocortical cancer (ACC) cell line SW-13 (AID 1963989); conditions: SW-13 ACC cells viability, CellTiter-Glo, 48 h; activity (max response): stronger effect = lower value;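 also: cells grown in serum-free medium with ITS supplement; nearly all actives have a fitted effect of over 65% in size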
Method in brief: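 Here, serum-free SW-13 cultures were dosed up to 46 uM. Following 48 h, ATP-dependent luminescence (CellTiter-Glo) reported viable cells, and logistic modeling produced IC50 values.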

[4] = Cellular viability qHTS for adrenocortical cancer (ACC) cell line NCI-H295R (AID 1963990); also: nearly all actives have a fitted effect of over 60% in size
Method in brief: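 Viability of NCI-H295R after 48 h of treatment (final up to 46 uM) measured through cellular ATP luminescence.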

Sequence of Cytochrome P450 3A7 (Homo sapiens) (P24462 whole entry, looked up): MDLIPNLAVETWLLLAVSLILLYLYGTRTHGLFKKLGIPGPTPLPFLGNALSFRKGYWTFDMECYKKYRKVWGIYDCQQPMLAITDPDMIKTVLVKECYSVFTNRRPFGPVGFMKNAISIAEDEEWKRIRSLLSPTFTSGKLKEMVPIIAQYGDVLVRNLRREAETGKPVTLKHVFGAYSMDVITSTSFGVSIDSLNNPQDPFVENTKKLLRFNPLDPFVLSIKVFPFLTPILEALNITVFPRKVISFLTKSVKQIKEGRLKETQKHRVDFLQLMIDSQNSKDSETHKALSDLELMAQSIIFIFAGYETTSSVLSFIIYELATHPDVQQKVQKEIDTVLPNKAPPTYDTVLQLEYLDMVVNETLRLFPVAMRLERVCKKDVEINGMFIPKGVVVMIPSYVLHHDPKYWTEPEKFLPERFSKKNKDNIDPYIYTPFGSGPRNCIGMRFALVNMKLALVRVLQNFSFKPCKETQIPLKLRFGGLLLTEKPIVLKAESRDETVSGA

Row | Structure (SMILES) | Potency [1] | Potency [2] | activity (max response) [3] [%] | Potency [4]
1 | C/C=C(/C)C1C=CC2CC(C)CC(C)C2C1/C(O)=C1\C(=O)NC(CC(C)(O)C(=O)O)C1=O (stereo not given) | inactive | – | – | –
2 | OCCOc1ccccc1 | – | inactive | 8.17 | inactive
3 | CCCCC(CC)COC(=O)c1ccccc1C(=O)OCC(CC)CCCC (stereo not given) | – | inactive | 14 | inactive
4 | O=C(O)Cc1ccccc1 | – | inactive | -6.54 | inactive
5 | CC[C@H]1C2CC3[C@@H]4N(C)c5ccccc5[C@]45C[C@@H]([C@H]2[C@H]5O)N3[C@H]1O | inactive | – | – | –
6 | C/C=C(\C)C(=O)OC1CC2C(C)(C)OC(=O)CC(OC(C)=O)C2(C)C2CC(OC(=O)C(C)C)C3(C)C(c4ccoc4)CC4OC43C12C (stereo not given) | inactive | – | – | –
7 | Fc1cc(Br)ccc1CBr | – | inactive | 13.3 | inactive
